Structures are written as SMILES.

Chromo domain-containing protein 1 (Saccharomyces cerevisiae (strain ATCC 204508 / S288c) (Baker's yeast)), sequence (P32657 whole entry, the tested form may be a part): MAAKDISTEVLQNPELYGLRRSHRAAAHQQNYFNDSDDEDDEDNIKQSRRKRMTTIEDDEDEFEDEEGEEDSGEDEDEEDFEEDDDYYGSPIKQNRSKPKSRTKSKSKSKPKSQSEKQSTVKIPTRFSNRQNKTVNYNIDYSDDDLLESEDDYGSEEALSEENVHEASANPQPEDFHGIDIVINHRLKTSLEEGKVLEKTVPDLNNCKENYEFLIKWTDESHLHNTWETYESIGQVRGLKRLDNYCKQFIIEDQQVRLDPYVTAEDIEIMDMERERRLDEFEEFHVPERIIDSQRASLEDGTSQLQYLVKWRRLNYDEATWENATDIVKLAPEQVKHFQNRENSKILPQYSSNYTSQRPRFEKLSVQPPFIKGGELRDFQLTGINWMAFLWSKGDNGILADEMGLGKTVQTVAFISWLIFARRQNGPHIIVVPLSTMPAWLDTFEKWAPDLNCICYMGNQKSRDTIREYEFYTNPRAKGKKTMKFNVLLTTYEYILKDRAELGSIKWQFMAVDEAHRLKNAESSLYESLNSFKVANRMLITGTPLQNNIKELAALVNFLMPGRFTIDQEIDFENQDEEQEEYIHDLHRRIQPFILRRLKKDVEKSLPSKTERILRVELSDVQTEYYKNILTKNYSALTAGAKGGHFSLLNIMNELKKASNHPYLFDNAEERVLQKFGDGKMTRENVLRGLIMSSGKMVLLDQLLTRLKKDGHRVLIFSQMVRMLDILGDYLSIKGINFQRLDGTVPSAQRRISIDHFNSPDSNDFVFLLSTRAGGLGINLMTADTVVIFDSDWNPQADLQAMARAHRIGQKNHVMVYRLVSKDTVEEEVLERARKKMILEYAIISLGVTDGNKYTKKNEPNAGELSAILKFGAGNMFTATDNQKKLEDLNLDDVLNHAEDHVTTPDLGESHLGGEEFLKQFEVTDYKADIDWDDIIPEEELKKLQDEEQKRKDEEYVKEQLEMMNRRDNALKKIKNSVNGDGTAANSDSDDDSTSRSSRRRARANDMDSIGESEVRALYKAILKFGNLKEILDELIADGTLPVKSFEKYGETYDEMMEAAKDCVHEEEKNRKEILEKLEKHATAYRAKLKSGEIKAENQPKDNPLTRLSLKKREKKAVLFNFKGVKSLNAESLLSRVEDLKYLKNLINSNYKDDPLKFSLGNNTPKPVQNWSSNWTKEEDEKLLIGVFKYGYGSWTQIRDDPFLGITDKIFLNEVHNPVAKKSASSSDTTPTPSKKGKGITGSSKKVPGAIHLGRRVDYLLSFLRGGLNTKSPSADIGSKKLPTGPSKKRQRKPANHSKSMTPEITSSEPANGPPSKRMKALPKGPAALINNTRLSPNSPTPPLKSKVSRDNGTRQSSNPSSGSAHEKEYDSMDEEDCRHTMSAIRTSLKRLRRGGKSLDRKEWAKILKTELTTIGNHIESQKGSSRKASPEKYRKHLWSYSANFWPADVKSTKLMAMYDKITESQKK

One test deals with T1, Tyrosyl-tRNA synthetase, putative (Trypanosoma cruzi (strain CL Brener)) (UniProt Q4DSP6).
T1 sequence (whole entry): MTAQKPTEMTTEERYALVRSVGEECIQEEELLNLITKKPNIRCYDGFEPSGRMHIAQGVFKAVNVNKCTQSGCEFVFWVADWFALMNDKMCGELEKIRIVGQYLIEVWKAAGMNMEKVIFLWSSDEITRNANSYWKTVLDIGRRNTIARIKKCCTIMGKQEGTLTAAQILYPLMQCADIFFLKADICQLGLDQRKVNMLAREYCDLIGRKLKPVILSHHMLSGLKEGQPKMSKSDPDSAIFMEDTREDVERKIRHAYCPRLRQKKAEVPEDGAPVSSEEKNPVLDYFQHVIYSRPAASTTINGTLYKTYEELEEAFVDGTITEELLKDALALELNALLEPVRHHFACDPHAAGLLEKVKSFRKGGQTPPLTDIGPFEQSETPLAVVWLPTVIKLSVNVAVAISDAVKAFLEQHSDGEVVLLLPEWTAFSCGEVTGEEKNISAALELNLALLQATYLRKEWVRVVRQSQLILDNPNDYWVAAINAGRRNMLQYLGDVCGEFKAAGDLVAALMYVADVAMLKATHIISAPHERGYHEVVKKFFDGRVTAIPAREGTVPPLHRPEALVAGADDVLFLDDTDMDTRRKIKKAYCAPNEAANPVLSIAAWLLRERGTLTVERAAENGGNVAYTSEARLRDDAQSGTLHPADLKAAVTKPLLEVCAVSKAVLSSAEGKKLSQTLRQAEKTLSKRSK
Put plainly: Trypanosoma cruzi tyrosyl tRNA synthetase (TcYRS) _High Tyrosine SOP. Type of test: functional. Also noted: scale not given: in the data most compounds retested in dose-response had high values. To be noted: 30 µM.
For `O=C(c1cccc(Cn2ccnc2)c1)N1CCCC(n2ccnc2)C1` (stereo not given), the Percent Effect came out at 5.94%.
As for `O=C(COc1ccc(C(F)(F)F)cc1)NS(=O)(=O)c1cccnc1`, the Percent Effect is -1.47%.
Same read-out and setting: with `NS(=O)(=O)N1CCc2ccc(NC(=O)Cc3ccc(F)cc3)cc21` the figure was -3.23%.
Still for that read-out and setting: the figure for `Cc1ccc(CC2CCCN2CC(=O)NCc2cccnc2)cc1` (stereo not given) is 4.25%.
The same measure, in the same setting: with `CN(C)CC1CSCCCN1C(=O)Nc1ccc(C(C)(C)C)cc1` (stereo not given) the figure was 4.23%; with `CC(CNC(=O)c1ccc(Cl)cc1I)N1CCCC1` (stereo not given), 6.88%; with `Cc1ncsc1C(=O)N(C)Cc1cccc(Cl)c1`, 5.39%.
As to `COc1ccc(C2C3=C(COC3=O)Nc3[nH]nc(C)c32)cc1OC` (stereo not given), the Percent Effect came out at 5.29%.
For `COCCN1CCc2cc(C(=O)N(C)C)c(NC(C)C)nc2CC1`, the Percent Effect was -10.8%.
Still for that read-out and setting: with `CCCC(=O)N1CCC(O)(Cn2c(CC)nc3ccccc3c2=O)CC1` the figure was 4.3%; with `CCc1nnsc1C(=O)NC1CCN(c2ccccn2)CC1`, 3.23%; with `Cc1ccc(CN2CC(C(=O)Nc3ccccc3)C3(CCOCC3)C2)s1` (stereo not given), 3.12%.
Still for that read-out and setting: the figure for `COc1cccc(CC2CN(C3CCN(C(C)=O)CC3)CCO2)c1` (stereo not given) is 2.15%; for `CCOCCCC(=O)NCCC(=O)N1CCN(c2ccccn2)CC1` it is 5.32%.
The same measure, in the same setting: the figure for `Cc1nc(CN2CCc3cncnc3C2)oc1C` is 2.15%.
In the case of `Cc1csc(N2CCN(C(=O)Cc3ccsc3)CC2)n1`, the Percent Effect amounted to 10.3%.
Still for that read-out and setting: with `COc1ncccc1C(=O)N1CCN(C(=O)Cc2ccccn2)CC1` the figure was 7.29%; with `Cc1cc(-c2nnc(SCC(=O)O)n2C(C)c2ccccc2)nn1C` (stereo not given), 9.47%; with `Cc1ccccc1CSCCn1nc2ccccn2c1=O`, 4.76%.
On the same count and under the same terms, the figure for `Fc1cccc(-n2ccc(CN3CCCCC3Cn3cncn3)n2)c1` (stereo not given) is -2.46%.

The next test deals with T1, Tyrosyl-tRNA synthetase, putative (Trypanosoma cruzi (strain CL Brener)). Put plainly: Trypanosoma cruzi tyrosyl tRNA synthetase (TcYRS) SOP. The class given is functional. On the set-up: scale not given: direction of the effect not stated beside the values. The following applies: 30 µM.
As to `Cc1nonc1CC(=O)N1C[C@@H]2CC[C@H](C1)N(Cc1ccccc1)C2=O`, the Percent Effect amounted to 2.44%.
Same read-out and setting: the figure for `CCOCC(O)CN1CCN(C(=O)CC(C)C)CC1` (stereo not given) is 11.1%; for `Cc1cnc(C(=O)N2CCCN(Cc3csc(C)n3)CC2)cn1` it is 8.64%.
For `CN1CCCC1CNC(=O)c1nnn(-c2ccc(F)cc2)c1C1CC1` (stereo not given), the Percent Effect stood at 3.66%.
Regarding `CN(Cc1cn2c(n1)CN(C(=O)CC1CC1)CC2)Cc1ccco1`, the Percent Effect is 14.1%.
On to `Cc1cccc(Cn2ccc(NS(C)(=O)=O)n2)c1`, for which the Percent Effect worked out at 11.1%.
For the compound `COc1cccc(COCC(=O)N2CCCC(N3CCCC3)CC2)c1` (stereo not given), the Percent Effect came to 7.32%.
With `OCCOCCN1CCCC1c1nc2cc(F)ccc2[nH]1` (stereo not given), the Percent Effect was found to be 18.5%.
The same measure, in the same setting: with `Cc1cnn(CC(C)NCc2nc(-c3cccnc3)no2)c1` (stereo not given) the figure was 5.13%; with `Cc1cc(C(=O)NCc2ccnc(N(C)C)c2)c(C)o1`, 12.2%.
On the same count and under the same terms, with `O=C(NCCn1ccnc1)c1cccc(F)c1` the figure was 13.6%; with `COc1ccccc1S(=O)(=O)Nc1ccc2c(C(=O)O)c[nH]c2c1`, 12.2%; with `O=C(Cc1cccc(Cl)c1)N[C@@H]1CCNC[C@H]1O`, 16.1%.
Still for that read-out and setting: with `CC(=O)N(C)c1nc(CN2CCOC(Cn3cccn3)C2)cs1` (stereo not given) the figure was 12.2%; with `N#CC1(C(=O)N2CCN(Cc3ccon3)CC2)CCC1`, 1.27%.
`COc1ccc(CN2CCCC(Nc3cccc(F)c3)C2)cc1O` (stereo not given): the Percent Effect amounted to 6.17%.
On to `Cc1cccc(-n2cc(C(=O)N3CCn4c(C)nnc4C3)nn2)c1`, for which the Percent Effect came out at 1.24%.
Regarding `COc1ccnc(N2CCN(C(=O)c3csc(C4CC4)n3)CC2)n1`, the Percent Effect came out at 8.64%.
For `CCNC(=O)[C@@H]1C[C@H](NC(=O)c2cncnc2C)CN1CCCSC`, the Percent Effect came out at 13.6%.
Still for that read-out and setting: with `CCc1nc(CN2CCN(c3ncnc4cc(F)ccc34)CC2)no1` the figure was -6.17%; with `O=C(c1cccc(Cn2ccnc2)c1)N1CCCC(n2ccnc2)C1` (stereo not given), 25.6%.
Still for that read-out and setting: with `O=C(COc1ccc(C(F)(F)F)cc1)NS(=O)(=O)c1cccnc1` the figure was -4.88%; with `NS(=O)(=O)N1CCc2ccc(NC(=O)Cc3ccc(F)cc3)cc21`, 2.5%.
With `Cc1ccc(CC2CCCN2CC(=O)NCc2cccnc2)cc1` (stereo not given), the Percent Effect was determined as 13%.
Same read-out and setting: the figure for `CN(C)CC1CSCCCN1C(=O)Nc1ccc(C(C)(C)C)cc1` (stereo not given) is 8.97%; for `CC(CNC(=O)c1ccc(Cl)cc1I)N1CCCC1` (stereo not given) it is 12.2%; for `Cc1ncsc1C(=O)N(C)Cc1cccc(Cl)c1` it is 19.5%.
Regarding `COc1ccc(C2C3=C(COC3=O)Nc3[nH]nc(C)c32)cc1OC` (stereo not given), the Percent Effect turned out to be 10.3%.
Still for that read-out and setting: with `COCCN1CCc2cc(C(=O)N(C)C)c(NC(C)C)nc2CC1` the figure was 3.7%.
Turning to `CCCC(=O)N1CCC(O)(Cn2c(CC)nc3ccccc3c2=O)CC1`, the Percent Effect was determined as 3.9%.
Still for that read-out and setting: the figure for `CCc1nnsc1C(=O)NC1CCN(c2ccccn2)CC1` is 16.1%; for `Cc1ccc(CN2CC(C(=O)Nc3ccccc3)C3(CCOCC3)C2)s1` (stereo not given) it is 25%; for `COc1cccc(CC2CN(C3CCN(C(C)=O)CC3)CCO2)c1` (stereo not given) it is 3.7%.
Turning to `CCOCCCC(=O)NCCC(=O)N1CCN(c2ccccn2)CC1`, the Percent Effect amounted to 13%.
Consider `Cc1nc(CN2CCc3cncnc3C2)oc1C`, for which the Percent Effect came out at 12.5%.
For the compound `Cc1csc(N2CCN(C(=O)Cc3ccsc3)CC2)n1`, the Percent Effect was 30.9%.
Same read-out and setting: with `COc1ncccc1C(=O)N1CCN(C(=O)Cc2ccccn2)CC1` the figure was 20.2%.
Still for that read-out and setting: the figure for `Cc1cc(-c2nnc(SCC(=O)O)n2C(C)c2ccccc2)nn1C` (stereo not given) is 12.8%; for `Cc1ccccc1CSCCn1nc2ccccn2c1=O` it is 18.8%; for `Fc1cccc(-n2ccc(CN3CCCCC3Cn3cncn3)n2)c1` (stereo not given) it is -8.86%.

The next test addresses Chromo domain-containing protein 1 (Saccharomyces cerevisiae (strain ATCC 204508 / S288c) (Baker's yeast)) (UniProt P32657). The test can be described thus: ScCHD-1 Enzyme Inhibition Assay. Type of test: functional. Also noted: scale not given: in the data most compounds retested in dose-response had high values. To be noted: 30 µM.
For the compound `Cc1nonc1CC(=O)N1C[C@@H]2CC[C@H](C1)N(Cc1ccccc1)C2=O`, the Percent Effect was -2.68%.
With `CCOCC(O)CN1CCN(C(=O)CC(C)C)CC1` (stereo not given), the Percent Effect is -7.14%.
With `Cc1cnc(C(=O)N2CCCN(Cc3csc(C)n3)CC2)cn1`, the Percent Effect was -12.5%.
Same read-out and setting: the figure for `CN1CCCC1CNC(=O)c1nnn(-c2ccc(F)cc2)c1C1CC1` (stereo not given) is -4.68%.
Same read-out and setting: the figure for `CN(Cc1cn2c(n1)CN(C(=O)CC1CC1)CC2)Cc1ccco1` is -0.584%; for `Cc1cccc(Cn2ccc(NS(C)(=O)=O)n2)c1` it is -7.65%; for `COc1cccc(COCC(=O)N2CCCC(N3CCCC3)CC2)c1` (stereo not given) it is -0.94%.
For `OCCOCCN1CCCC1c1nc2cc(F)ccc2[nH]1` (stereo not given), the Percent Effect was -1.92%.
On to `Cc1cnn(CC(C)NCc2nc(-c3cccnc3)no2)c1` (stereo not given), for which the Percent Effect is -1.42%.
The same measure, in the same setting: the figure for `Cc1cc(C(=O)NCc2ccnc(N(C)C)c2)c(C)o1` is -10.6%; for `O=C(NCCn1ccnc1)c1cccc(F)c1` it is -6.88%.
Still for that read-out and setting: with `COc1ccccc1S(=O)(=O)Nc1ccc2c(C(=O)O)c[nH]c2c1` the figure was -7.94%; with `O=C(Cc1cccc(Cl)c1)N[C@@H]1CCNC[C@H]1O`, -13.7%.
As to `CC(=O)N(C)c1nc(CN2CCOC(Cn3cccn3)C2)cs1` (stereo not given), the Percent Effect was -5.18%.
On the same count and under the same terms, with `N#CC1(C(=O)N2CCN(Cc3ccon3)CC2)CCC1` the figure was -3.39%.
`COc1ccc(CN2CCCC(Nc3cccc(F)c3)C2)cc1O` (stereo not given): the Percent Effect was 1.38%.
For `Cc1cccc(-n2cc(C(=O)N3CCn4c(C)nnc4C3)nn2)c1`, the Percent Effect amounted to 0.00385%.
Regarding `COc1ccnc(N2CCN(C(=O)c3csc(C4CC4)n3)CC2)n1`, the Percent Effect was -4.46%.
Still for that read-out and setting: with `CCNC(=O)[C@@H]1C[C@H](NC(=O)c2cncnc2C)CN1CCCSC` the figure was -0.349%; with `CCc1nc(CN2CCN(c3ncnc4cc(F)ccc34)CC2)no1`, 1.03%.
Still for that read-out and setting: with `O=C(c1cccc(Cn2ccnc2)c1)N1CCCC(n2ccnc2)C1` (stereo not given) the figure was -6.66%.
For `O=C(COc1ccc(C(F)(F)F)cc1)NS(=O)(=O)c1cccnc1`, the Percent Effect worked out at 4.47%.
Same read-out and setting: the figure for `NS(=O)(=O)N1CCc2ccc(NC(=O)Cc3ccc(F)cc3)cc21` is -1.74%.
Still for that read-out and setting: with `Cc1ccc(CC2CCCN2CC(=O)NCc2cccnc2)cc1` (stereo not given) the figure was -4.98%.
On the same count and under the same terms, the figure for `CN(C)CC1CSCCCN1C(=O)Nc1ccc(C(C)(C)C)cc1` (stereo not given) is -4.09%; for `CC(CNC(=O)c1ccc(Cl)cc1I)N1CCCC1` (stereo not given) it is 51.2%; for `Cc1ncsc1C(=O)N(C)Cc1cccc(Cl)c1` it is -10.9%.
As to `COc1ccc(C2C3=C(COC3=O)Nc3[nH]nc(C)c32)cc1OC` (stereo not given), the Percent Effect was -11%.
Turning to `COCCN1CCc2cc(C(=O)N(C)C)c(NC(C)C)nc2CC1`, the Percent Effect is -3.16%.
Still for that read-out and setting: the figure for `CCCC(=O)N1CCC(O)(Cn2c(CC)nc3ccccc3c2=O)CC1` is -6.13%; for `CCc1nnsc1C(=O)NC1CCN(c2ccccn2)CC1` it is -7.21%.
Same read-out and setting: the figure for `Cc1ccc(CN2CC(C(=O)Nc3ccccc3)C3(CCOCC3)C2)s1` (stereo not given) is -6.22%; for `COc1cccc(CC2CN(C3CCN(C(C)=O)CC3)CCO2)c1` (stereo not given) it is 1.6%.
Still for that read-out and setting: with `CCOCCCC(=O)NCCC(=O)N1CCN(c2ccccn2)CC1` the figure was -4.16%.
Turning to `Cc1nc(CN2CCc3cncnc3C2)oc1C`, the Percent Effect is -7.36%.
Regarding `Cc1csc(N2CCN(C(=O)Cc3ccsc3)CC2)n1`, the Percent Effect was -10.7%.
Same read-out and setting: the figure for `COc1ncccc1C(=O)N1CCN(C(=O)Cc2ccccn2)CC1` is -20.3%.
For `Cc1cc(-c2nnc(SCC(=O)O)n2C(C)c2ccccc2)nn1C` (stereo not given), the Percent Effect was -1.69%.
Same read-out and setting: with `Cc1ccccc1CSCCn1nc2ccccn2c1=O` the figure was -32.9%; with `Fc1cccc(-n2ccc(CN3CCCCC3Cn3cncn3)n2)c1` (stereo not given), 2.75%.
